Measurements taken from PubChem BioAssay AID624348 (National Center for Advancing Translational Sciences (NCATS), 2012).
Calls of active or inactive are those of the source.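 Rule for the calls: active = concentration cutting cell viability by half at or below 20 µM after three days; inconclusive = half-viability concentration between 20 and 30 µM; inactive = half-viability concentration of 30 µM or more.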

Assay: qHTS for Inducers of the Endoplasmic Reticulum Stress Response (ERSR) in Human Glioma: Hit Validation in Cytotoxic Counterscreen
Conditions: U87-MG glioma viability, CellTiter-Glo ATP luminescence, 72 h
Source text: Primary protein unfolding takes place for many diseases, including diabetes and hypoxia, , and triggers a reaction in the cells called ER stress response (ERSR). ). ERSR is designed as a repair mechanism, but ultimately leads to cell death via apoptosis if conditions triggering protein unfolding persist (1). The molecular clue to ERSR activation is the enhancement of the expression of key molecular chaperones, including the glucose regulated protein (GRP) 78. GRP78 is the main sensor for protein folding and the main actuator of the ERSR. In a collaboration between the Southern Research Institute and the NIH Chemical Genomics Center, a cell based screen was developed that reliably uses GRP78 as a sensor to identify small molecules as inducers of ERSR. In resting conditions, GRP78 binds proteins and acts as a natural repressor. Once unfolded proteins are present in the ER, GRP78 releases some of the repressors and binds to the unfolded proteins. The release of the repressors executes the ERSR program. Using a human glioma cell line in a miniaturized, luminescent format, a high-throughput screen was developed to identify actuators of the ERSR. This assay validates the hits identified in the primary screen in this cytotoxic counterscreen. Activity is undesirable in this assay. NIH Chemical Genomics Center [NCGC] NIH Molecular Libraries Probe Centers Network [MLPCN] MLPCN Grant: DA031669 Assay Submitter (PI): Maurizio Grimaldi, Southern Research Institute (1) Soboloff, J. and S. A. Berger (2002). "Sustained ER Ca2+ depletion suppresses protein synthesis and induces activation-enhanced cell death in mast cells." J Biol Chem 277(16): 13812-20.
Wild type U87-MG are dispensed at density 1000 cells/well into Greiner white solid bottom 1536-well assay plates. […] The plates are incubated at room temperature for 10 minutes and read in a ViewLux high-throughput CCD imager (PerkinElmer), wherein end-point measurements of luminescence through the quantitation of the ATP content, an indicator of metabolically active cells, are acquired.
In the case of `CC(C)Cc1nn2c(=O)cc(COC(=O)CNC(=O)c3ccc(C(C)(C)C)cc3)nc2s1`, the outcome is reported as “inactive”. With `Cc1ccc(-c2cc(NC(=O)C(C)Oc3ccc(C)c(C)c3)on2)cc1` (stereo not drawn) the outcome was “inactive”. For `CC(=O)N1CCOc2cc(S(=O)(=O)Nc3c(C)cccc3C(C)C)c(Cl)cc21`, the outcome was “inactive”.
